Compound activity: PubChem, several laboratories
IDE act: activators of human insulin-degrading enzyme in cells. P14735. HEK cells, FAbeta-B cleavage, fluorescence polarization; 0% vehicle, 100% cell-free pure enzyme wells. activation, % at 5.96 µM. actives 0.073% (n = 340,000);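 active = activation above the mean of all tested compounds plus 3 SD, set per screening campaign, cut at about 17% in these data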
Target sequence (P14735 whole entry, looked up): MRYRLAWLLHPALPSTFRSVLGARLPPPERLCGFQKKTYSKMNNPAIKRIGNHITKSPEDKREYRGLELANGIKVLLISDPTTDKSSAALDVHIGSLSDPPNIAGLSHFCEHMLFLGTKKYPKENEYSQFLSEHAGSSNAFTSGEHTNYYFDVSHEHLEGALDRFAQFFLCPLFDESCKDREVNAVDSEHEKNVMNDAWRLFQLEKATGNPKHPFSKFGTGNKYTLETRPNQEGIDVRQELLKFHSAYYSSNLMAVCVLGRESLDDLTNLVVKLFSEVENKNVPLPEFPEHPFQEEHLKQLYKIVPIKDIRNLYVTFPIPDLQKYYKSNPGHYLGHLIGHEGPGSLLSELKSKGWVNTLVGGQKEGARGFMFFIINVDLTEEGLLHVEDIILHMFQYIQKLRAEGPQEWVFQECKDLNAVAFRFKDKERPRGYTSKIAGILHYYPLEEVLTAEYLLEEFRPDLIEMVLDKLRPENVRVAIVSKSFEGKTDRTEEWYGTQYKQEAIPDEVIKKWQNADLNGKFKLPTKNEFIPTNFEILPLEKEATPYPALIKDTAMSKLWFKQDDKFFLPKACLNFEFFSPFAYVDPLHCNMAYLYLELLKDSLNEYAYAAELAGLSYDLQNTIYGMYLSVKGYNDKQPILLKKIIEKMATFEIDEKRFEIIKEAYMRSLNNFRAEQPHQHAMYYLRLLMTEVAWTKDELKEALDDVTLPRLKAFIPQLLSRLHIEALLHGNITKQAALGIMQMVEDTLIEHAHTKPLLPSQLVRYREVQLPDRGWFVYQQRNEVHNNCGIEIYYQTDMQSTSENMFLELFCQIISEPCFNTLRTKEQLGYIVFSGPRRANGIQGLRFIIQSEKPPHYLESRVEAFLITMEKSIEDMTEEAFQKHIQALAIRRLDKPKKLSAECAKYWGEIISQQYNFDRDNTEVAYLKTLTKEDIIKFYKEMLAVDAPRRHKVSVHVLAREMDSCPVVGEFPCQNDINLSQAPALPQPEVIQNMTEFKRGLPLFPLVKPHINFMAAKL
CHT allo act: allosterically activates the human high affinity choline transporter; CHT-expressing cells, membrane potential dye, choline EC20; hits give high values; LV-AA mutant CHT in HEK293 cells; B-score at 10 µM; actives 0.49% (n = 310,000); AID 488977; Q9GZV3;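 active = initial fluorescence not abnormally high and integrated response B-score, plate-corrected, over 3 SD above library mean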
CHT block: inhibitors of human choline transporter CHT | Q9GZV3 | actives 0.86% (n = 310,000) | CHT-expressing cells, membrane potential dye, choline response; hits give low values | AID 488975 | B-score at 10 µM;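 active = B-score over 3 SD under the library average, and starting fluorescence ratio not unusually high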;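 note: choline stimulus applied at its EC90 after an EC20 pre-addition; B-score computed on integrated fluorescence ratio after choline addition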
ANO1 block: mouse TMEM16A channel inhibition, primary screen. HEK293 TMEM16A/YFP iodide influx fluorescence, ionomycin. normalized B-score (activity score, 25-100; higher = stronger inhibition) at 10 µM. actives 1.2% (n = 310,000). AID 588511;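 active = ratio plate-corrected score three or more library SD toward inhibition, starting fluorescence score within five deviations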;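 note: score derived from kinetic fluorescence span divided by baseline fluorescence per well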
TMEM16A act: activates or potentiates the mouse TMEM16A chloride channel; HEK293 TMEM16A/YFP-H148Q/I152L, iodide quench fluorescence; hits give low values; B-score at 10 µM; actives 0.3% (n = 340,000); AID 623877;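 active = fluorescence-ratio B-score plate-corrected deviation score at least 3 library SD below zero, with starting fluorescence score within 5 deviations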;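 note: channel opened by trigger with iodide after compound preincubation; score built on the fluorescence ratio of max minus min over baseline; more negative score means more quench and so TMEM16A activation or potentiation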
IDE inh: cellular human IDE inhibition; HEK cells, FAbetaB cleavage, fluorescence polarization; inhibition, % at 5.59 µM; AID 434962; P14735; actives 0.41% (n = 320,000);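 active = percent inhibition above the average of all tested compounds plus 3 SD, set per screening campaign, cut at about 16% in these data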;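 note: IDE supplied by intact live HEK cells; FP after avidin binding of uncleaved biotin substrate so inhibition keeps polarization high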
IDE cell inh cf: cellular human IDE inhibition, confirmation. shares compounds with IDE inh. HEK cells, FAbetaB cleavage, fluorescence polarization. inhibition, % at 5.59 µM. actives 51% (n = 1,200);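 active = mean inhibition across triplicate wells above the cutoff set by the earlier primary insulin-degrading enzyme screen, cut at about 16% in these data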
HEK293 tox: HEK cell cytotoxicity, counter-screen for IDE inhibitors; AID 449730; actives 28% (n = 1,200); HEK293 cytotoxicity, ATP luminescence; inhibition, % at 5.59 µM; shares compounds with IDE inh; in the data active = inhibition above about 22%
IDE FP artifact: fluorescence interference counter-screen for IDE inhibitors. AID 588718. shares compounds with IDE inh. 30 tested, under 10 active. FP counterscreen for fluorescent artifacts, IDE probe project. IC50, µM; call rule not given here
CHT activ conf: confirmation of human choline transporter (CHT) activators; shares compounds with CHT allo act; CHT-expressing cells, membrane potential dye fluorescence (FDSS); % of choline EC20–EC90 response window; HEK293 expressing CHT LV-AA mutant; choline added at its EC20; activation, % at 10 µM; actives 91% (n = 2,500);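 active = primary screen active, with duplicate mean activation above negative control mean plus 3 SD, cut at about 11% in these data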
HEK293 MP dye: activity in parental HEK293 cells lacking CHT; actives 62% (n = 2,500); membrane potential dye fluorescence (FDSS); measured after EC20 choline addition; ratio readout change at 10 µM, hits read low; shares compounds with CHT allo act;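 active = duplicate-averaged ratio beyond 3 SD from buffer wells, up or down, though filed actives are nearly all decreases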
TMEM16A reconf: re-confirmation of mouse TMEM16A chloride channel inhibitors | shares compounds with ANO1 block | AID 652189 | actives 39% (n = 2,300) | inhibition, % at 10 µM | HEK293 TMEM16A/YFP-H148Q, iodide quench fluorescence; ionomycin added to raise cell calcium;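 active = mean duplicate percent inhibition, scaled so buffer wells are 0 and the reference blocker 100, over three buffer SD above buffer mean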
TMEM16A Ca cntr: counter-screen for TMEM16A inhibitors: effect on calcium mobilization. AID 652231. calcium response (% of ionomycin), % at 10 µM. shares compounds with ANO1 block. actives 2% (n = 2,300). TMEM16A/YFP HEK293, Fluo4 calcium mobilization;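 active = duplicate-averaged calcium signal over 20% of the ionomycin maximum, relative to buffer baseline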;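 note: each well's signal is peak minus trough fluorescence divided by its pre-addition baseline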
Parental YFP cnt: parental YFP-HEK293 iodide quench counter-screen activity | ionomycin | 2,300 tested, under 10 active | shares compounds with ANO1 block | YFP ratio F(max-min)/F0 at 10 µM;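 active = yellow fluorescent protein signal ratio exceeding the buffer control mean by over 5 SD of those controls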;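 note: ratio is mean of duplicate wells from kinetic YFP trace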
ClC-1 inh: rat ClC-1 inhibition, TMEM16A specificity screen; CHO ClC-1-YFP, iodide influx fluorescence quench; iodide control reads 0, buffer control 100; ratio percent, % at 10 µM; shares compounds with ANO1 block; 2,300 tested, under 10 active;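 active = duplicate-mean ratio percent above the mean of iodide-only control wells, which defines zero, plus 5 of their SD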;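 note: higher percent means stronger block of ClC-1 iodide influx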
Of the large screens only hits and unclear results are named; the others gave an inactive call (follow-up assays come after a bar, where shown). An excerpt weighted towards active compounds, which were near 2.7% of everything screened.

O=C(CCCn1c(=O)c2ccccc2n(Cc2cccc(F)c2)c1=O)NC1CCN(Cc2ccccc2)CC1	none (no result: IDE act, TMEM16A act)
NC(=O)c1cc2ccc(O)cc2oc1=NCc1ccccc1	none
Cc1ccc2[nH]c3c(NCc4ccco4)ncnc3c2c1	ANO1 block 25, IDE inh 64.8 | IDE cell inh cf 53.2 | HEK293 tox 53.1 | TMEM16A reconf 22.0% | TMEM16A Ca cntr inactive | Parental YFP cnt inactive | ClC-1 inh inactive
Nc1nc(CN2CCOCC2)cs1	none
O=C1/C(=C/c2ccc(O)c(O)c2)Oc2cc(O)ccc21	IDE inh 33.9 | IDE cell inh cf 75.3 | HEK293 tox inactive | TMEM16A reconf 19.5% | TMEM16A Ca cntr 33.5% | Parental YFP cnt inactive | ClC-1 inh inactive
COc1ccc(/C=C/c2nc(S(=O)(=O)c3ccccc3)c(N(C)C)o2)cc1	none
CCOc1ccccc1NC(=O)C(NCCN(C)C)c1ccccc1 (configuration not stated)	none
CCCc1cc(=O)[nH]c(SCC(=O)Nc2cc(S(=O)(=O)N3CCOCC3)ccc2Cl)n1	none (no result: CHT allo act, CHT block, ANO1 block)
Cn1c(N/N=C/c2c[nH]c3ccccc23)nc2ccccc21	IDE inh 29.2 | IDE cell inh cf inactive | HEK293 tox 62.7 | CHT activ conf 33.5 | HEK293 MP dye -58.7
CCCCOc1ncnc2c1[nH]c1ccc(F)cc12	ANO1 block 25, IDE inh 29.7 | IDE cell inh cf inactive | HEK293 tox 69.8 | TMEM16A reconf inactive | TMEM16A Ca cntr inactive | Parental YFP cnt inactive | ClC-1 inh inactive
COc1ccc(C(=O)NCCC2=CCCCC2)cc1	none
COc1ccc2c(c1)CC/C(=C/c1ccco1)C2=O	IDE inh 19.2 | IDE cell inh cf inactive | HEK293 tox inactive | TMEM16A reconf inactive | TMEM16A Ca cntr inactive | Parental YFP cnt inactive | ClC-1 inh inactive
COc1ccccc1-c1nnc2n1N=C(c1ccc(O)c(O)c1)CS2	none
O=C(C1CC1)N1CCN(c2ccnc3cc(Cl)ccc23)CC1	CHT allo act 7.33, IDE inh 21.6 | IDE cell inh cf 16.4 | HEK293 tox inactive | IDE FP artifact inactive | CHT activ conf 65.5 | HEK293 MP dye -67.4
CCCCOCCCNc1ncnc2c1[nH]c1ccccc12	ANO1 block 100, IDE inh 24.7 | IDE cell inh cf inactive | HEK293 tox 72.8 | TMEM16A reconf 56.0% | TMEM16A Ca cntr inactive | Parental YFP cnt inactive | ClC-1 inh inactive
